DT40 TDP1 no CPT: qHTS for Inhibitors of human tyrosyl-DNA phosphodiesterase 1 (TDP1): qHTS in cells in absence of CPT. DT40 Tdp1-/- hTDP1 cells, no CPT, ATP luminescence, 48 h. Potency, µM (top dose mostly 46.2 µM), most hits filed as inhibitors. 420,000 tested, 15% active. AID 686978, 2013; further: nearly all actives have a fitted effect of over 55% in size
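Luminescent ATP content (CellTiter-Glo) served as the growth readout. Knockout chicken DT40 cells expressing human TDP1 were exposed to compounds without camptothecin for a minimum 48 hr at 37 °C.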
D3 antag: qHTS of D3 Dopamine Receptor Antagonist: qHTS. D(3) dopamine receptor (Homo sapiens), P35462. 360,000 tested, 2.5% active. D3R cells, DiscoveRx beta-arrestin luminescence, antagonist mode; stronger effect = lower value. max response, negative = inhibition, %; in the data active means max response below about -50%; inconclusive means no clear call, values can overlap the other calls
Target sequence (P35462 whole entry, looked up): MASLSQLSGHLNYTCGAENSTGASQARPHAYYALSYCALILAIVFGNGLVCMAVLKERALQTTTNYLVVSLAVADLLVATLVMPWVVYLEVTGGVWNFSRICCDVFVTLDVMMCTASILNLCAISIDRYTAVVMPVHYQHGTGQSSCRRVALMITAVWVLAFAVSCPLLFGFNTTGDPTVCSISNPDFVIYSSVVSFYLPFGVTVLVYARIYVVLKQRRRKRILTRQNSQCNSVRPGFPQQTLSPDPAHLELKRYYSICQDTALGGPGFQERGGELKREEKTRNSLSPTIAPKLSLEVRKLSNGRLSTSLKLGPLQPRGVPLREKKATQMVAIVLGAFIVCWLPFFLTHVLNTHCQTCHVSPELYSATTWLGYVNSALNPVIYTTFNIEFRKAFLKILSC
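Cells plated overnight at 1500 cells/well, then exposed to library compounds with dopamine controls for 90 minutes at 37 degrees C. DiscoveRx reagent added for 30–60 minutes at room temperature; luminescence read, quantitative HTS format.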
TDP1 cell CPT: qHTS for Inhibitors of human tyrosyl-DNA phosphodiesterase 1 (TDP1): qHTS in cells in presence of CPT. 420,000 tested, 12% active. AID 686979, 2013. Potency, µM (series often up to 46.2 µM), usual class: inhibitors. chicken DT40 Tdp1-/-;hTDP1 cells + 20 nM CPT, ATP luminescence, 48 h; further: nearly all actives have a fitted effect of over 55% in size
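Chicken DT40 Tdp1-/- cells stably complemented with human TDP1 were seeded at 400 cells/well in medium containing 20 nM camptothecin, exposed to pin-transferred compounds, and grown at 37 °C for at least 48 hr. Viability was read as ATP luminescence.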
DRD3 agonist: qHTS of D3 Dopamine Receptor Agonist: qHTS. D3R DiscoveRx beta-arrestin cells, luminescence, 90 min. max activation, %. 410,000 tested, 0.58% active. AID 652048, 2013; in the data active means max activation above about 30%
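Agonist mode: compounds and dopamine controls were applied to plated cells for 90 min at 37 degrees C after an overnight attachment at 1500 cells/well. Luminescent read-out followed 30 - 60 minutes at room temperature with DiscoveRx detection reagent.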
ClpP mod: qHTS Assay for Activators of ClpP; purified B. subtilis ClpP, FRET peptide cleavage, 20 min; 340,000 tested, 1.9% active; AID 651965, 2013; Potency, µM (series often up to 57.5 µM); ATP-dependent Clp protease proteolytic subunit (Bacillus subtilis (strain 168)), P80244; active means well fitted falling curve with a large enough effect; inconclusive means small, poorly fitted or top-dose-only effect; inactive means no such curve, though single readings can be large or run the other way; further: the source files actives as falling curves though it sought activators and does not explain the sign; nearly all actives have a fitted effect of over 65% in size
Target sequence (P80244 whole entry, looked up): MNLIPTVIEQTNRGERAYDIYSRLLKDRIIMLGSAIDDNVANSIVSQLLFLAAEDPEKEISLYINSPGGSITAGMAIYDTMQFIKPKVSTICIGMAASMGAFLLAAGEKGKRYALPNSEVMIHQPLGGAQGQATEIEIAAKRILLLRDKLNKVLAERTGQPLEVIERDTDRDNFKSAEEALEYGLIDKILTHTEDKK
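Buffer: 100 mM Tris/HCl pH8, 100 mM KCl, 0.05% low protease BSA, 2.5% glycerol, 0.01% Tween-20. ClpP 10 microg/mL final; 20 min RT; delta FRET normalized to ADEP and DMSO controls.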
IL1B secr inh: qHTS for Inhibitors of Inflammasome Signaling: IL-1-beta AlphaLISA Primary Screen. 360,000 tested, 4.7% active. THP-1 LPS/ATP IL-1B secretion, AlphaLISA, 16 h; stronger effect = lower value. activity change, % at 57.5 µM; in the data active means activity change below about -50%; inconclusive means mostly about -30% to -49%
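Secreted IL-1B measured by AlphaLISA bead assay after 16 h compound exposure of THP-1 cells; compounds (final up to 57.5 uM) added 1 h before LPS (250 ng/mL) and ATP (1.25 mM) stimulation; lower signal means less secretion.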
Large screens that a line does not name were inactive; ! = not active in a repeat. A selection: hits, their analogues and other compounds. The true share with any hit is near 21%. Unless noted, the call rests on the fitted dose curve; in most records, active means well fitted inhibition curve with a large enough effect; inconclusive means small, poorly fitted or top-dose-only effect; inactive means flat fitted curve, though single readings scatter.

Cc1cc(C)c(O)c(-c2cc(C(=O)NCc3ccccc3)[nH]n2)c1	DT40 TDP1 no CPT inconclusive, TDP1 cell CPT 18µM, IL1B secr inh inconclusive
Cc1cc(C(=O)CSc2nc3ccccc3c(=O)[nH]2)c(C)n1C	DT40 TDP1 no CPT 6.5µM, TDP1 cell CPT inconclusive
O=C(CSc1nc2ccccc2c(=O)[nH]1)N1CCN(c2ccccc2F)CC1	DT40 TDP1 no CPT 18µM, TDP1 cell CPT inconclusive (no result: ClpP mod)
COc1ccc(-c2nc(CSCC(=O)NCCc3ccc(C)cc3)c(C)o2)cc1OC	DT40 TDP1 no CPT 18µM, TDP1 cell CPT 16µM, ClpP mod 32µM (no result: D3 antag, IL1B secr inh)
C/C(CCc1ccc2c(c1)OCO2)=N\NC(=S)NC(C)C	DT40 TDP1 no CPT 16µM, TDP1 cell CPT 18µM
CC1CC(C)CN(C(=O)c2cc(-c3ccccn3)nc3ccccc23)C1 (configuration not stated)	TDP1 cell CPT inconclusive
C=CCN(CC=C)Cc1c(C)[nH]c2ccc(C(=O)OCC)cc2c1=O	ClpP mod 28µM
CC1CCN(C(=O)Nc2ccc3nsnc3c2)CC1	none
N#CC1(NC(=O)CN2c3cccc4cccc(c34)S2(=O)=O)CCCCC1	none
COc1ccccc1CN1CCC2(CC1)CCN(C(=O)c1ccncc1)CC2	none (no result: D3 antag, DRD3 agonist, ClpP mod, IL1B secr inh)
Cc1ccc(NC2=C(Cl)C(=O)c3ccccc3C2=O)cc1	DT40 TDP1 no CPT 13µM, D3 antag inconclusive, TDP1 cell CPT 8.2µM
CCOc1cccc(CNc2ccc(O)cc2)c1OCc1ccc(Cl)cc1	DT40 TDP1 no CPT inconclusive, TDP1 cell CPT 15µM
CCCCCCN1C(=O)CC(NC(=O)OCC2c3ccccc3-c3ccccc32)C/C=C\C1C(C)C (configuration not stated)	DT40 TDP1 no CPT 14.6µM, TDP1 cell CPT 23.1µM
COc1cccc(F)c1C(=O)NC(=O)Nc1ccc2nc(C)oc2c1	none (no result: ClpP mod)
O=[N+]([O-])c1ccc(Cl)c2cccnc12	DT40 TDP1 no CPT inconclusive, D3 antag inconclusive (no result: ClpP mod)
CCc1nc(N2CCOCC2)c(C#N)c2c1COC(C)(C)C2	DT40 TDP1 no CPT inconclusive, TDP1 cell CPT inconclusive, ClpP mod inconclusive
Cc1ccc(-n2c(C)cc(C(=O)CN3CCOCC3)c2C)cc1	none (no result: ClpP mod)
COc1ccc(C(=O)NC2CCCN(Cc3ccc(Cl)cc3)C2)c(OC)c1 (configuration not stated)	DT40 TDP1 no CPT 11.6µM, D3 antag inconclusive, TDP1 cell CPT 16.4µM
NC(=O)CC(NC(=O)c1ccccc1)c1ccc(N2CCC(N3CCCC3)CC2)c([N+](=O)[O-])c1 (configuration not stated)	none
Cc1nc(NC(=O)c2cc3c(s2)CCCCC3)sc1C(=O)N(C)C	DT40 TDP1 no CPT inconclusive, TDP1 cell CPT inconclusive, IL1B secr inh -53
COc1cc(Cl)c(C)cc1NC(=O)Cc1cccs1	none
CCOC(=O)N(NC(=O)C(O)(c1ccccc1)c1ccccc1)c1ccccc1	DT40 TDP1 no CPT 25.9µM
Cc1ccccc1Cn1cc(NC(=O)c2noc3c2CC(C(C)(C)C)CC3)cn1 (configuration not stated)	none
Cc1ccc(-c2csc3nc(-c4ccncc4)[nH]c(=O)c23)cc1	DT40 TDP1 no CPT 2.59µM, TDP1 cell CPT 4.11µM
Cc1ccc(C)c(N(C)C(=O)c2cc3c(s2)-c2ccccc2OC3)c1	ClpP mod inconclusive (no result: DT40 TDP1 no CPT, D3 antag, TDP1 cell CPT, IL1B secr inh)
Cn1c(-c2ccc(N)cc2)nc2ccccc21	ClpP mod 2.82µM!
O=C(c1ccc2c(c1)N(Cc1ccccc1)C(=O)c1ccccc1S2)N1CCCC1	DT40 TDP1 no CPT 9.2µM, TDP1 cell CPT 16µM
COc1ccc(N2CCN(C(=O)c3ccc4c(c3)N(Cc3cc(C)ccc3C)C(=O)c3ccccc3S4=O)CC2)cc1 (configuration not stated)	DT40 TDP1 no CPT 12µM, TDP1 cell CPT 15µM (no result: D3 antag, IL1B secr inh)
Cc1cccc(-c2nc(CSCC(=O)NCc3cccs3)c(C)o2)c1	DT40 TDP1 no CPT inconclusive, TDP1 cell CPT inconclusive
CCCNc1nc(Nc2ccc([N+](=O)[O-])cc2)nc(N2CCOCC2)n1	DT40 TDP1 no CPT 14µM, TDP1 cell CPT 13µM (no result: D3 antag, DRD3 agonist, IL1B secr inh)
N#Cc1c(-c2ccccc2)cc(-c2ccccc2)nc1SCC(=O)Nc1ccc(Cl)cc1	none (no result: D3 antag, IL1B secr inh)
COc1ccc(-c2[nH]ncc2C(=O)NCc2ccccc2C)cc1	none (no result: D3 antag, IL1B secr inh)
CSCCCNC(=S)N1CCc2ccccc2C1	none
CCOC(=O)c1c(C)oc2cc(Br)c(OC)cc12	none
Cc1ccc(N2C(=O)c3ccccc3C2Nc2cccnc2)nc1 (configuration not stated)	DT40 TDP1 no CPT 26µM, TDP1 cell CPT 15µM
CCc1nc(N2CCN(C(=O)c3ccccc3)CC2)c(C#N)c2c1COC(C)(C)C2	DT40 TDP1 no CPT 15µM, TDP1 cell CPT 18µM, ClpP mod 25µM
Cc1ccc(C)c(OCC(O)CN2CCc3ccccc3C2)c1C (configuration not stated)	DT40 TDP1 no CPT 3.7µM, D3 antag -115, TDP1 cell CPT 6.5µM
CCOC(=O)C1=C[C@@H](C(C)C)N(S(=O)(=O)c2ccc(C)cc2)[C@H]1c1ccccc1F	DT40 TDP1 no CPT inconclusive, TDP1 cell CPT inconclusive
CN1CCc2c(sc(NC(=O)C3CCN(S(=O)(=O)c4cccs4)CC3)c2C(N)=O)C1	none
CCc1ccc(N(CC)C(=O)c2sc3nc4n(c(=O)c3c2C)CCCC4)cc1	DT40 TDP1 no CPT 21µM, TDP1 cell CPT 26µM (no result: D3 antag, IL1B secr inh)
CN(C)c1ccc(C(O)c2cc3ccccc3s2)cc1 (configuration not stated)	DT40 TDP1 no CPT inconclusive (no result: ClpP mod)
CCN(CC)c1ccc(NC(=O)c2cccc(F)c2)c(C)c1	DT40 TDP1 no CPT 3.26µM, TDP1 cell CPT 4.61µM
N#Cc1c(-c2ccc(Cl)cc2)cc(-c2ccccc2)nc1SCC(=O)O	DT40 TDP1 no CPT inconclusive, TDP1 cell CPT 18µM
Cc1nn(CCC(=O)NCc2cccc(Br)c2)c(=O)c2nn(-c3ccccc3)c(C)c12	DT40 TDP1 no CPT inconclusive, TDP1 cell CPT inconclusive (no result: D3 antag, IL1B secr inh)
C[C@H](CO)N1C[C@H](C)[C@@H](CN(C)S(=O)(=O)c2ccccc2)Oc2ccc(NS(=O)(=O)c3cn(C)cn3)cc2C1=O	none
